From PubChem BioAssay
Only some compounds are listed: those with a hit (about 7.8% of all), similar ones and a draw of the others.
Hedgehog inh: Hedgehog pathway signaling inhibitors, primary screen, luminescence, Shh-LIGHT2 cells, Gli-luciferase. Shh-LIGHT2 Gli-luciferase reporter, 30 h. inhibition, % (test concentration not listed). 22,000 compounds, 2.1% hits. AID 2313, 2010;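 active means mean inhibition across valid replicates above about 65%, limit read from the data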;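 further: pathway switched on by Shh-conditioned medium diluted 1 in 25 in low serum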
MITF inhib: inhibitors of MITF, primary screen, MITF inhibitor project, cell-based, luminescence; TRPM1 promoter luciferase, 24 h; inhibition, % (test concentration not listed); 37,000 compounds, 0.28% hits; AID 2240, 2010; in the data active means inhibition above about 85%;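 further: human melanocyte line stably carrying TRPM1 promoter luciferase reporter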
NOMO-1 viab: NOMO-1 AML cell viability reduction, primary screen, STK33 inhibitor project, CellTiter-Glo luminescence; NOMO-1 AML viability, 72 h; inhibition, % (test concentration not listed); 37,000 compounds, 7.5% hits; in the data active means inhibition above about 80%
The depositor's hits bear a star.

`C[C@H]1CN([C@@H](C)CO)C(=O)c2cccc(NC(=O)Nc3cccc4ccccc34)c2O[C@H]1CN(C)Cc1ccc2c(c1)OCO2` gave Hedgehog inh -18, MITF inhib 23 and NOMO-1 viab 14.
For Cc1ccc(S(=O)(=O)Nc2ccc3c(c2)CC(=O)N([C@H](C)CO)C[C@@H](C)[C@H](CN(C)Cc2ccc(Cl)c(Cl)c2)O3)cc1 the results were Hedgehog inh -16, MITF inhib 0 and NOMO-1 viab 59.
CCOC(=O)CSc1ncnc2c1sc1nc3c(cc12)COC(C)(C)C3 was read as MITF inhib 29 and NOMO-1 viab -7.
C[C@@H]1CN([C@@H](C)CO)C(=O)c2cccc(NC(=O)c3ccc(-c4nccs4)cc3)c2O[C@H]1CN(C)Cc1ccccc1 was read as Hedgehog inh 1, MITF inhib 64 and NOMO-1 viab 88*.
Screening Cc1cccc(NC(=O)c2ccc(OCC(=O)Nc3ccccc3)cc2)c1C returned MITF inhib 2 and NOMO-1 viab 25.
`Cc1ccc(NC(=O)CN(c2ccc(Cl)c(C(F)(F)F)c2)S(C)(=O)=O)cc1Cl` gave MITF inhib 1 and NOMO-1 viab 55.
`CCn1c(SCC(=O)Nc2ccccc2C)nc2ccc(I)cc2c1=O` gave MITF inhib -7 and NOMO-1 viab 47.
Screening CSc1nnc(-c2ccccc2)n1-c1ccccc1 returned Hedgehog inh -16, MITF inhib -9 and NOMO-1 viab 19.
`C[C@H](CO)N1C[C@H](C)[C@H](CN(C)C(=O)Nc2cccc3ccccc23)Oc2ccc(NC(=O)Cc3cn(C)c4ccccc34)cc2C1=O` gave Hedgehog inh -37, MITF inhib 35 and NOMO-1 viab 88*.
`Cc1noc(C)c1NC(=O)N(C)C[C@@H]1Oc2ccc(NC(=O)C3CC3)cc2CC(=O)N([C@@H](C)CO)C[C@@H]1C` gave Hedgehog inh inconclusive, MITF inhib -13 and NOMO-1 viab 1.
For O=C(N1CC(Oc2ccc(Cl)cc2)C1)N1CC(Oc2ccc(Cl)cc2)C1 the results were Hedgehog inh 33, MITF inhib 22 and NOMO-1 viab 30.
Cc1ccc(C(Nc2ccccn2)c2ccc3cccnc3c2O)cc1 (configuration not stated) was read as MITF inhib 49 and NOMO-1 viab 112*.
`CCOC(=O)c1nc2ccccc2c(=O)n1/N=C/c1cc(Cl)cc(Cl)c1O` gave Hedgehog inh -12, MITF inhib 8 and NOMO-1 viab 101*.
For COc1ccc(OC)c(-n2c(CNC3CCN(Cc4ccccc4)CC3)nc3ccccc3c2=O)c1 the results were MITF inhib 4 and NOMO-1 viab 90*.
Screening CC(C)NC(=O)Nc1ccc2c(c1)CC(=O)N([C@@H](C)CO)C[C@@H](C)[C@@H](CN(C)Cc1ccccc1)O2 returned Hedgehog inh 16, MITF inhib 4 and NOMO-1 viab -14.
`CCc1ccc(C(Nc2cc(C)ccn2)c2ccc3cccnc3c2O)cc1` (configuration not stated) gave MITF inhib 36 and NOMO-1 viab 112*.
O=C(CCN1C(=O)c2ccc([N+](=O)[O-])cc2C1=O)Nc1ccccc1I was read as MITF inhib -5 and NOMO-1 viab 8.
For Cc1ccc(S(=O)(=O)Nc2ccc3c(c2)CC(=O)N([C@@H](C)CO)C[C@H](C)[C@@H](CN(C)S(=O)(=O)c2cccs2)O3)cc1 the results were Hedgehog inh 13, MITF inhib 6 and NOMO-1 viab 19.
Cc1ccc(S(=O)(=O)N(C)C[C@H]2Oc3ccc(NC(=O)Nc4ccc(C(F)(F)F)cc4)cc3C(=O)N([C@H](C)CO)C[C@H]2C)cc1 was read as Hedgehog inh 23, MITF inhib 24 and NOMO-1 viab 92*.
For C[C@@H]1CN([C@@H](C)CO)C(=O)c2cc(NS(=O)(=O)c3cccs3)ccc2O[C@H]1CN(C)Cc1ccc(C(=O)Nc2ccccc2N)cc1 the results were MITF inhib -12 and NOMO-1 viab 29.
`C[C@@H]1CN([C@@H](C)CO)C(=O)Cc2cc(NC(=O)Cn3cnnn3)ccc2O[C@@H]1CN(C)C(=O)Nc1cccc2ccccc12` gave MITF inhib 12 and NOMO-1 viab -12.
`C[C@@H]1CN([C@H](C)CO)C(=O)Cc2cc(NS(=O)(=O)c3ccc(Cl)cc3)ccc2O[C@H]1CN(C)Cc1ccc(C(=O)Nc2ccccc2N)cc1` gave MITF inhib -6 and NOMO-1 viab 62.
Screening Cc1cc(C)cc(CC(C(=O)O)C(C)C(=O)NCc2ccccc2)c1 (configuration not stated) returned Hedgehog inh -17, MITF inhib -7 and NOMO-1 viab 27.
